{"source": "PubChem BioAssay AID463173", "about": "(ICCB-Longwood Screening Facility, Harvard Medical School, 2010)", "note": "In all, about 52,000 compounds went through this assay and about 4,300 (8.3%) were called active. For the sample, actives were picked, then their nearest neighbours and some compounds at random. A number with no mark means an inactive call. No stated cut-off is given here; in the data, active means survival mostly below about 52% (no sharp cut-off); inactive means mostly above about 56%."}
{"system": "DeltatarO mutant", "experiment": "growth inhibition of S. aureus wild type versus tarO mutant, primary screen, teichoic acid synthesis inhibitors, RN4220, OD600 (AID 463173)", "conditions": "OD600, 18 h, stronger effect = lower value, screened at 18.75 µg/mL (by protocol)"}
{"smiles": "O=C1COc2ccc(-c3cc(-c4ccc(F)cc4)c4c(n3)-c3cc(Cl)ccc3OC4)cc2N1", "survival": "88%"}
{"smiles": "O=C(NC1CCCCC1)c1ccc(Cn2c(SCc3ccc(F)cc3)nc3cccnc32)cc1", "survival": "32% (active)"}
{"smiles": "O=C(NCCc1ccc(Cl)cc1)c1ccc(CS(=O)(=O)Cc2ccc(F)cc2)o1", "survival": "92%"}
{"smiles": "CCOC(=O)c1cc2c(ccn2C)n1Cc1ccc(OC(F)(F)F)cc1", "survival": "96%"}
{"smiles": "CCc1ccccc1NC(=O)Cn1ccn(-c2cc(C)cc(C)c2)c(=O)c1=O", "survival": "67%"}
{"smiles": "CCc1cccc(C)c1NC(=O)Cn1ccn(Cc2ccc(Cl)cc2)c(=O)c1=O", "survival": "41% (active)"}
{"smiles": "CC1=NN(c2ccc(N)cc2)C(=O)C1", "survival": "107%"}
{"smiles": "CC1CCC(NC(=O)C2(C)Cc3ccccc3C(=O)N2Cc2ccccc2Cl)CC1", "note": "(configuration not stated)", "survival": "48%"}
{"smiles": "CCN(c1ccccc1)c1nnc(NC(=O)Nc2ccc(C)cc2)s1", "survival": "89%"}
{"smiles": "Cc1ccc(-n2nnc(-c3nc(-c4cccs4)no3)c2N)c(C)c1", "survival": "101%"}
{"smiles": "CC(C)(C)c1ccc(C(=O)N2CCN(CCc3ccccn3)CC2)cc1", "survival": "45%"}
{"smiles": "Cc1ccc2oc3c(c(=O)c2c1)C1(C(=O)N(C)c2ccccc21)N(CCCO)C3=O", "note": "(configuration not stated)", "survival": "51% (active)"}
{"smiles": "CS(=O)(=O)N1CCc2cc(C(=O)N3CCN(c4cccc(Cl)c4)CC3)ccc21", "survival": "49%"}
{"smiles": "COc1ccc(OC)c(NC(=O)C2=C(C)C(=O)OC23CCCCCC3)c1", "survival": "131%"}
{"smiles": "CC(C)(C)C1CCc2oc3ccc(NS(=O)(=O)c4cc(Cl)ccc4Cl)cc3c2C1", "note": "(configuration not stated)", "survival": "73%"}
{"smiles": "CCOc1ccc(NC(=O)c2cc3sc(Cl)cc3n2CC)cc1", "survival": "84%"}
{"smiles": "CC(C)NC(=O)Cn1c(SCC(=O)N2CCc3ccccc32)nc2ccccc21", "survival": "97%"}
{"smiles": "CCOc1cc(C(=O)NCC(c2ccc(N(C)C)cc2)N2CCOCC2)cc(OCC)c1OCC", "note": "(configuration not stated)", "survival": "101%"}
{"smiles": "O=C(CSc1nc2ccccc2n1Cc1ccc(F)cc1)N1CCN(c2ccc(F)cc2)CC1", "survival": "92%"}
{"smiles": "CNC(=O)Cc1nc2ccccc2[nH]1", "survival": "87%"}
{"smiles": "COCCNC(=O)CSc1cn(CC(=O)N2CCCCCC2)c2ccccc12", "survival": "73%"}
{"smiles": "Clc1ccc(Nc2nc(-c3ccccc3)c3cc(Cl)ccc3n2)cc1", "survival": "54%"}
{"smiles": "COc1ccc(CCNC(=O)c2nc(SCc3ccc(C)cc3)ncc2Cl)cc1OC", "survival": "65%"}
{"smiles": "CC(C)Oc1ccc(C(=O)NCc2cccnc2)cc1", "survival": "70%"}
{"smiles": "CCCN1CCN(CCCNC(=O)c2cc3c(=O)[nH]c4ccccc4c3s2)CC1", "survival": "79%"}
{"smiles": "CC(C)c1ccc(NC(=O)CCS(=O)(=O)c2ccc(Br)s2)cc1", "survival": "114%"}
{"smiles": "Cc1cc(C)c2c(=O)cc(CSCC(=O)Nc3ccccc3Cl)[nH]c2c1", "survival": "90%"}
{"smiles": "CC1=C(c2ccc(C)cc2)S(=O)(=O)N(Cc2ccc(C(=O)NCc3ccccc3)cc2)C1=O", "survival": "81%"}
{"smiles": "Cc1c(Cl)cccc1NC(=O)Nc1ccc2snnc2c1", "survival": "-4% (active)"}
{"smiles": "O=C(NCCCN1CCN(c2ccccc2F)CC1)c1cc2c(s1)-c1ccccc1OC2", "survival": "11% (active)"}
{"smiles": "CN1CC(=O)Nc2cc(C(=O)O)ccc21", "survival": "87%"}
{"smiles": "O=C(CSc1nc2c([nH]c3ccccc32)c(=O)n1-c1ccccc1F)Nc1cccc(C(F)(F)F)c1", "survival": "74%"}
{"smiles": "COC(=O)C1(C(C)C)NC(c2ccccc2OC)C2C(=O)N(C)C(=O)C21", "note": "(configuration not stated)", "survival": "84%"}
{"smiles": "COc1ccc(-c2nc3ccc(NS(=O)(=O)c4ccccc4)cc3o2)cc1", "survival": "36% (active)"}
{"smiles": "COc1ccc(Br)cc1Cn1nnc(C(=O)Nc2ccc(C)cc2C)c1N", "survival": "48%"}
{"smiles": "Cc1ccccc1C(=O)N(Cc1nc(-c2ccc(Cl)cc2)no1)C(C)C", "survival": "78%"}
{"smiles": "CCOC(=O)c1ccccc1NC(=O)COc1ccccc1-c1nnc(-c2ccccc2)o1", "survival": "49%"}
{"smiles": "CCOc1ccc(CNCc2c(C(=O)O)n(Cc3ccc(OC)cc3)c3ccccc23)cc1", "survival": "82%"}
{"smiles": "COc1ccc(/C=C(/C#N)c2nc(-c3cc4ccccc4oc3=O)cs2)cc1", "survival": "78%"}
{"smiles": "Cc1ccc(CNS(=O)(=O)c2cc3c(cc2Cl)NC(=O)CO3)o1", "survival": "106%"}
{"smiles": "C=Cc1ccc(Cn2c(C(=O)OC)cc3sc(C)cc32)cc1", "survival": "27% (active)"}
{"smiles": "COc1ccc(CC(=O)NCc2ccc3c(c2)CCN3C(=O)c2cccc(C)c2)cc1", "survival": "-4% (active)"}
{"smiles": "COc1ccc(CC(=O)Nc2cc(-c3nc4cccnc4s3)ccc2C)cc1", "survival": "41% (active)"}
{"smiles": "Cc1ccc(Cn2nnc3c(=O)[nH]c(C4CCCN(C(=O)c5ccco5)C4)nc32)cc1", "note": "(configuration not stated)", "survival": "91%"}
{"smiles": "COC(=O)CSc1nc2sc3c(c2c(=O)n1-c1ccccc1C)CC(C)(C)OC3", "survival": "73%"}
{"smiles": "COc1ccc(C)cc1-n1c(-c2ccc(Cl)cc2)cc2c1CC(C)(C)CC2=O", "survival": "86%"}
{"smiles": "COc1cccc(CNC(=O)COc2cc(=O)n(C)c3ccccc23)c1", "survival": "72%"}
{"smiles": "CCn1cc(C(=O)OCC(=O)Nc2cccc(C(C)=O)c2)c(=O)c2ccc(C)nc21", "survival": "84%"}
{"smiles": "Cc1cc(-c2ccc(C)c(S(=O)(=O)N(C(C)C)C3CCCCC3)c2)on1", "survival": "88%"}
{"smiles": "COC(=O)c1cc(S(=O)(=O)N2CCN(c3cc(Cl)ccc3C)CC2)c[nH]1", "survival": "12% (active)"}
{"smiles": "Cc1ccc(NC(=O)Cn2nnc(C(=O)NCCc3ccccc3)c2N)cc1Cl", "survival": "105%"}
{"smiles": "Cc1ccc(Cl)cc1N1CCN(C(=O)c2ccc3nc(N4CCC(C)CC4)sc3c2)CC1", "survival": "29% (active)"}
{"smiles": "Cc1nc2cccnc2n1C1CCN(C(=O)Nc2ccc(Cl)cc2)CC1", "survival": "81%"}
{"smiles": "COc1ccc(OCC(=O)NCc2ccc3c(c2)CCN3C(=O)c2cccc(C)c2)cc1", "survival": "82%"}
{"smiles": "COc1cccc(C(=O)N(Cc2cccc(Cl)c2)Cc2ccco2)c1", "survival": "68%"}
{"smiles": "COC(=O)c1ccc(NC(=O)CN2CCCN(Cc3ccc(Cl)cc3)S2(=O)=O)cc1", "survival": "94%"}
{"smiles": "CCN(CC)c1ccc(-n2nc3cc(C)c(NC(C)=O)cc3n2)cc1", "survival": "92%"}
{"smiles": "COc1ccccc1C(=O)NC1(C(F)(F)F)NC(=O)N(CCc2ccccc2)C1=O", "note": "(configuration not stated)", "survival": "73%"}
{"smiles": "O=C(Nc1c(Cl)cccc1Cl)c1cccc2c1C(=O)N(C1CCCCC1)C2", "survival": "78%"}
{"smiles": "CCC(C)NC(=O)Cn1c(=O)n(CCCC(=O)NCc2ccc(C)cc2)c(=O)c2ccccc21", "note": "(configuration not stated)", "survival": "94%"}
{"smiles": "Cc1cccn2c(=O)c(/C=C(\\C#N)c3nc4ccccc4[nH]3)c(Oc3ccc(C(C)(C)C)cc3)nc12", "survival": "93%"}
{"smiles": "COc1cccc2c1Oc1ncccc1N(C(=O)CCC(=O)NCc1ccc(C)cc1)C2", "survival": "81%"}
{"smiles": "Cc1cccc(N2CCN(S(=O)(=O)c3c(C)[nH]c(=O)[nH]c3=O)CC2)c1C", "survival": "84%"}
{"smiles": "O=C(CSc1nnc(-c2cccc(F)c2)o1)N1c2ccccc2Sc2ccccc21", "survival": "114%"}
{"smiles": "COc1ccc(OCc2nc(-c3ccc(OC)c(OC)c3)no2)cc1", "survival": "61%"}
{"smiles": "COc1ccc(Cl)cc1NC(=O)CSC1=Nc2ccccc2C2=NC(CC(=O)NCc3ccc4c(c3)OCO4)C(=O)N12", "note": "(configuration not stated)", "survival": "87%"}
{"smiles": "COc1ccc(NC(=O)c2c(NC(=O)COc3ccccc3)sc3c2CCC(C)C3)cc1", "note": "(configuration not stated)", "survival": "120%"}
{"smiles": "O=C(CCCn1c(=O)c2cccn2c2ccc(F)cc21)NCCc1ccccc1", "survival": "47% (active)"}
{"smiles": "Cc1noc(C)c1S(=O)(=O)Nc1ccc(C(=O)Nc2ccc(C(C)C)cc2)cc1", "survival": "52% (active)"}
{"smiles": "O=C(OCc1ccccc1)c1ccc(-c2nnn(Cc3ccccc3F)n2)cc1", "survival": "98%"}
{"smiles": "CCc1ccc2oc(-c3ccc(NC(=O)c4cc(OC)c(OC)c(OC)c4)cc3)nc2c1", "survival": "57%"}
{"smiles": "O=C(CSc1cn(CC(=O)N2CCCC2)c2ccccc12)Nc1cc(C(F)(F)F)ccc1Cl", "survival": "52%"}
{"smiles": "COc1ccc(CCC(=O)NCc2ccc3c(c2)CCN3C(=O)c2ccc(C)cc2)cc1", "survival": "75%"}
{"smiles": "CC(=O)Nc1nonc1-c1nnc(SCc2ccccc2Cl)n1C", "survival": "42% (active)"}
{"smiles": "O=C(Nc1ccc(Cl)c(-c2nc3cc(Cl)ccc3o2)c1)c1cc2ccccc2o1", "survival": "70%"}
{"smiles": "CCc1ccc(NC(=O)CSc2ccccn2)cc1", "survival": "89%"}
{"smiles": "CCC(=O)N1CCc2cc(CNS(=O)(=O)c3ccc(Cl)s3)ccc21", "survival": "93%"}
{"smiles": "COc1ccc(-n2c(SCC(=O)NCc3ccco3)nc3c([nH]c4ccccc43)c2=O)cc1", "survival": "102%"}
{"smiles": "CCC(=O)NC(c1ccccc1OC)c1cc(Cl)c2cccnc2c1O", "note": "(configuration not stated)", "survival": "68%"}
{"smiles": "CCc1ccc(-n2c(N3CCN(c4ccc(F)cc4)CC3)nc3ccccc3c2=O)cc1", "survival": "83%"}
{"smiles": "Cc1cc(C)c2c(n1)SCCN2C(=O)Nc1ccc(C(=O)Nc2cc(Cl)ccc2C)cc1", "survival": "97%"}
{"smiles": "CCOc1ccc2oc(=O)cc(CN3CCN(c4ccc(Cl)cc4)CC3)c2c1", "survival": "97%"}
{"smiles": "CCC1CCCCN1CCCNC(=O)c1cc2c(Cl)nc3ccccc3c2s1", "note": "(configuration not stated)", "survival": "101%"}
{"smiles": "CCOC(=O)c1ccc(N2CCN(c3cccc(OC)c3)CC2)c(NC(=O)Nc2ccc(OCC)cc2)c1", "survival": "-5% (active)"}
{"smiles": "CONc1nc(NC(C)(C)C)nc(OCC#N)n1", "survival": "97%"}
{"smiles": "Cc1nn(-c2nc(-c3ccc(F)cc3)cc(C(F)(F)F)n2)c(C)c1Br", "survival": "-2% (active)"}
{"smiles": "CC1CCN(S(=O)(=O)c2ccc3c(c2)N(CC(=O)NCCc2ccc(Cl)cc2)C(=O)CO3)CC1", "survival": "87%"}
